According to paper PMC11006913:
Positions count from the first letter of the chain named.

Tests used:
Assay in all cases: PBM; 200 nM protein, PBS
Details in all cases: dsDNA, one strand shown
[1] = target: CRX (Homo sapiens, UniProt O43186 26-111)
[2] = target: T1, SIX6 (Homo sapiens, UniProt O95475 114-200, L167I)
T1 sequence: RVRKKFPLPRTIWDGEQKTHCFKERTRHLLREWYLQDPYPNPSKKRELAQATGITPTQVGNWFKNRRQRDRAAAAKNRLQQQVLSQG

[3] = target: T2, SIX6 (Homo sapiens, UniProt O95475 114-200, L143V)
T2 sequence: T1 sequence with L30V, I54L

[4] = target: T3, SIX6 (Homo sapiens, UniProt O95475 114-200, H141N)
T3 sequence: T1 sequence with H28N, I54L

[5] = target: T4, SIX6 (Homo sapiens, UniProt O95475 114-200, T165P)
T4 sequence: T1 sequence with T52P, I54L

[6] = target: T5, SIX6 (Homo sapiens, UniProt O95475 114-200, L167M)
T5 sequence: T1 sequence with I54M

[7] = target: T6, SIX6 (Homo sapiens, UniProt O95475 114-200, L143M)
T6 sequence: T1 sequence with L30M, I54L

[8] = target: T7, SIX6 (Homo sapiens, UniProt O95475 114-200, L143I)
T7 sequence: T1 sequence with L30I, I54L

[9] = target: T8, SIX6 (Homo sapiens, UniProt O95475 114-200, T165G)
T8 sequence: T1 sequence with T52G, I54L

[10] = target: T9, SIX6 (Homo sapiens, UniProt O95475 114-200, T139Q)
T9 sequence: T1 sequence with T26Q, I54L

[11] = target: CRX (Homo sapiens, UniProt O43186 26-111, E42D)
[12] = target: T10, SIX6 (Homo sapiens, UniProt O95475 114-200, T165A)
T10 sequence: T1 sequence with T52A, I54L

[13] = target: T11, SIX6 (Homo sapiens, UniProt O95475 114-200, L167V)
T11 sequence: T1 sequence with I54V

[14] = target: T12, SIX6 (Homo sapiens, UniProt O95475 114-200)
T12 sequence: T1 sequence with I54L

[15] = target: T13, SIX6 (Homo sapiens, UniProt O95475 114-200, T165I)
T13 sequence: T1 sequence with T52I, I54L

[16] = target: CRX (Homo sapiens, UniProt O43186 26-111, R41L)
[17] = target: HOXB9 (Homo sapiens, UniProt P17482 171-250, T197M)
[18] = target: HOXA2 (Homo sapiens, UniProt O43364 129-215, R185T)
[19] = target: HOXB9 (Homo sapiens, UniProt P17482 171-250)
[20] = target: ALX3 (Homo sapiens, UniProt O95076 139-225, N203Q)
[21] = target: HOXA2 (Homo sapiens, UniProt O43364 129-215, R185K)
[22] = target: ALX3 (Homo sapiens, UniProt O95076 139-225)
[23] = target: ALX3 (Homo sapiens, UniProt O95076 139-225, L168Q)
[24] = target: HOXB9 (Homo sapiens, UniProt P17482 171-250, R186Q)
[25] = target: ALX3 (Homo sapiens, UniProt O95076 139-225, L168V)
[26] = target: HOXA2 (Homo sapiens, UniProt O43364 129-215, Y150S)
[27] = target: ALX3 (Homo sapiens, UniProt O95076 139-225, N203S)
[28] = target: HOXA2 (Homo sapiens, UniProt O43364 129-215)
Chain of HOXA2 (Homo sapiens, UniProt O43364 129-215) (O43364 129-215): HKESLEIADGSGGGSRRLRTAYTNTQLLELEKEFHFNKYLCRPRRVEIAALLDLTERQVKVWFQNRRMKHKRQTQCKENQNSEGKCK

Chain of CRX (Homo sapiens, UniProt O43186 26-111) (O43186 26-111): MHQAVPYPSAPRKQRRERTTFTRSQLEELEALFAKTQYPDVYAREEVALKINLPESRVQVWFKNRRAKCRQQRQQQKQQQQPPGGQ
Chain of CRX (Homo sapiens, UniProt O43186 26-111, R41L) (O43186 26-111 R41L): as the sequence (O43186 26-111) above, with R16L counted along it
Chain of CRX (Homo sapiens, UniProt O43186 26-111, E42D) (O43186 26-111 E42D): as the sequence (O43186 26-111) above, with E17D counted along it
Chain of ALX3 (Homo sapiens, UniProt O95076 139-225, L168V) (O95076 139-225 L168V): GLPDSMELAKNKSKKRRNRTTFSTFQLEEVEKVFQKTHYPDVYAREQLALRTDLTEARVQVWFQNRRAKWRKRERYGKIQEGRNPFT
Chain of HOXA2 (Homo sapiens, UniProt O43364 129-215, R185T) (O43364 129-215 R185T): as the sequence (O43364 129-215) above, with R57T counted along it
Chain of HOXB9 (Homo sapiens, UniProt P17482 171-250, R186Q) (P17482 171-250 R186Q): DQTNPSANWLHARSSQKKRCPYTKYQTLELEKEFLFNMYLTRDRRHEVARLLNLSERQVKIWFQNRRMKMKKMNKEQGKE
Chain of ALX3 (Homo sapiens, UniProt O95076 139-225, N203S) (O95076 139-225 N203S): as the sequence (O95076 139-225 L168V) above, with V30L, N65S counted along it
Chain of HOXB9 (Homo sapiens, UniProt P17482 171-250) (P17482 171-250): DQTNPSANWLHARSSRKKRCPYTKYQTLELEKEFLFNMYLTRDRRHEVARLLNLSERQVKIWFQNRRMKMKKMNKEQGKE
Chain of HOXA2 (Homo sapiens, UniProt O43364 129-215, Y150S) (O43364 129-215 Y150S): as the sequence (O43364 129-215) above, with Y22S counted along it
Chain of ALX3 (Homo sapiens, UniProt O95076 139-225, N203Q) (O95076 139-225 N203Q): as the sequence (O95076 139-225 L168V) above, with V30L, N65Q counted along it
Chain of HOXA2 (Homo sapiens, UniProt O43364 129-215, R185K) (O43364 129-215 R185K): as the sequence (O43364 129-215) above, with R57K counted along it
Chain of ALX3 (Homo sapiens, UniProt O95076 139-225) (O95076 139-225): as the sequence (O95076 139-225 L168V) above, with V30L counted along it
Chain of ALX3 (Homo sapiens, UniProt O95076 139-225, L168Q) (O95076 139-225 L168Q): as the sequence (O95076 139-225 L168V) above, with V30Q counted along it
Chain of HOXB9 (Homo sapiens, UniProt P17482 171-250, T197M) (P17482 171-250 T197M): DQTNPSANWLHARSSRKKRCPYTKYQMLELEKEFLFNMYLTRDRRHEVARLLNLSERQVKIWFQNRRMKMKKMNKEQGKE

ACGCAACG
binding signal [1]: 8.38 upbm affinity estimate (log intensity, higher = more binding, comparable within an allelic series)
binding signal [2]: 9.07 upbm affinity estimate (log intensity, higher = more binding, comparable within an allelic series)
binding signal [3]: 9.09 upbm affinity estimate (log intensity, higher = more binding, comparable within an allelic series)
binding signal [4]: 9.09 upbm affinity estimate (log intensity, higher = more binding, comparable within an allelic series)
binding signal [5]: 9.22 upbm affinity estimate (log intensity, higher = more binding, comparable within an allelic series)
binding signal [6]: 9.12 upbm affinity estimate (log intensity, higher = more binding, comparable within an allelic series)
binding signal [7]: 9.21 upbm affinity estimate (log intensity, higher = more binding, comparable within an allelic series)
binding signal [8]: 9.08 upbm affinity estimate (log intensity, higher = more binding, comparable within an allelic series)
binding signal [9]: 9.2 upbm affinity estimate (log intensity, higher = more binding, comparable within an allelic series)
binding signal [10]: 9.17 upbm affinity estimate (log intensity, higher = more binding, comparable within an allelic series)
binding signal [11]: 8.41 upbm affinity estimate (log intensity, higher = more binding, comparable within an allelic series)
binding signal [12]: 9.14 upbm affinity estimate (log intensity, higher = more binding, comparable within an allelic series)
binding signal [13]: 9.19 upbm affinity estimate (log intensity, higher = more binding, comparable within an allelic series)
binding signal [14]: 9.12 upbm affinity estimate (log intensity, higher = more binding, comparable within an allelic series)
binding signal [15]: 9.12 upbm affinity estimate (log intensity, higher = more binding, comparable within an allelic series)
binding signal [16]: 8.43 upbm affinity estimate (log intensity, higher = more binding, comparable within an allelic series)

CCAGGGGC
binding signal [1]: 7.85 upbm affinity estimate (log intensity, higher = more binding, comparable within an allelic series)
binding signal [17]: 8.38 upbm affinity estimate (log intensity, higher = more binding, comparable within an allelic series)
binding signal [2]: 8.79 upbm affinity estimate (log intensity, higher = more binding, comparable within an allelic series)
binding signal [3]: 8.71 upbm affinity estimate (log intensity, higher = more binding, comparable within an allelic series)
binding signal [4]: 8.85 upbm affinity estimate (log intensity, higher = more binding, comparable within an allelic series)
binding signal [5]: 8.79 upbm affinity estimate (log intensity, higher = more binding, comparable within an allelic series)
binding signal [6]: 8.77 upbm affinity estimate (log intensity, higher = more binding, comparable within an allelic series)
binding signal [7]: 8.78 upbm affinity estimate (log intensity, higher = more binding, comparable within an allelic series)
binding signal [8]: 8.85 upbm affinity estimate (log intensity, higher = more binding, comparable within an allelic series)
binding signal [9]: 8.91 upbm affinity estimate (log intensity, higher = more binding, comparable within an allelic series)
binding signal [18]: 7.15 upbm affinity estimate (log intensity, higher = more binding, comparable within an allelic series)
binding signal [19]: 8.33 upbm affinity estimate (log intensity, higher = more binding, comparable within an allelic series)
binding signal [10]: 8.83 upbm affinity estimate (log intensity, higher = more binding, comparable within an allelic series)
binding signal [11]: 7.94 upbm affinity estimate (log intensity, higher = more binding, comparable within an allelic series)
binding signal [20]: 7.67 upbm affinity estimate (log intensity, higher = more binding, comparable within an allelic series)
binding signal [12]: 8.82 upbm affinity estimate (log intensity, higher = more binding, comparable within an allelic series)
binding signal [21]: 10.2 upbm affinity estimate (log intensity, higher = more binding, comparable within an allelic series)
binding signal [13]: 8.8 upbm affinity estimate (log intensity, higher = more binding, comparable within an allelic series)
binding signal [22]: 7.59 upbm affinity estimate (log intensity, higher = more binding, comparable within an allelic series)
binding signal [14]: 8.88 upbm affinity estimate (log intensity, higher = more binding, comparable within an allelic series)
binding signal [23]: 7.73 upbm affinity estimate (log intensity, higher = more binding, comparable within an allelic series)
binding signal [15]: 8.84 upbm affinity estimate (log intensity, higher = more binding, comparable within an allelic series)
binding signal [24]: 8.39 upbm affinity estimate (log intensity, higher = more binding, comparable within an allelic series)
binding signal [25]: 7.75 upbm affinity estimate (log intensity, higher = more binding, comparable within an allelic series)
binding signal [26]: 10.3 upbm affinity estimate (log intensity, higher = more binding, comparable within an allelic series)
binding signal [16]: 8.19 upbm affinity estimate (log intensity, higher = more binding, comparable within an allelic series)
binding signal [27]: 7.65 upbm affinity estimate (log intensity, higher = more binding, comparable within an allelic series)
binding signal [28]: 7.27 upbm affinity estimate (log intensity, higher = more binding, comparable within an allelic series)
